Source: PubChem BioAssay (NCATS)
Records with an inconclusive call do not appear. Where a call stands in place of a potency, no number is given. Unmarked numbers belong to inactive results. The source made the active and inactive calls. Calls follow the shape of the dose curve; as a rule, active = well fitted curve in the direction sought with a large enough effect; inconclusive = small, poorly fitted or top-dose-only effect, or another doubt; inactive = no such curve, though single readings can be large; an effect the other way counts as inactive or inconclusive.

How the values were obtained:
[1] = qHTS of pediatric cancer cell lines to identify multiple opportunities for drug repurposing: Primary screen for LAN-5 cells (AID 1347100); also: potency is read from the fitted curve at half-maximal effect
Procedure, shortened: (§1)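 Cells (500-1,000/well) rested 5 h, then received compounds for 48 h; metabolically active cells were measured by CellTiter-Glo luminescence. Final concentrations spanned up to 46 µM (MIPE, 11-point) or 0.59 nM-46 µM (NPC, 8-point) in primary screens, 11-point in follow-ups.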

[2] = qHTS of pediatric cancer cell lines to identify multiple opportunities for drug repurposing: Primary screen for BT-12 cells (AID 1347101); also: nearly all actives have a fitted effect of over 25% in size; also: potency is read from the fitted curve at half-maximal effect
Procedure, shortened: as §1

[3] = qHTS of pediatric cancer cell lines to identify multiple opportunities for drug repurposing: Primary screen for Rh18 cells (AID 1347102); also: nearly all actives have a fitted effect of over 65% in size; also: potency is read from the fitted curve at half-maximal effect
Procedure, shortened: as §1

[4] = qHTS of pediatric cancer cell lines to identify multiple opportunities for drug repurposing: Primary screen for OHS-50 cells (AID 1347103); also: nearly all actives have a fitted effect of over 40% in size; also: potency is read from the fitted curve at half-maximal effect
Procedure, shortened: as §1

[5] = qHTS of pediatric cancer cell lines to identify multiple opportunities for drug repurposing: Primary screen for MG 63 (6-TG R) cells (AID 1347105); also: nearly all actives have a fitted effect of over 50% in size; also: potency is read from the fitted curve at half-maximal effect
Procedure, shortened: (§2)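 Viability was measured as metabolically active cells after 48 hours of treatment, read by CellTiter-Glo luminescence. Compounds were tested at multiple final concentrations, giving concentration-response curves.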

[6] = qHTS of pediatric cancer cell lines to identify multiple opportunities for drug repurposing: Primary screen for control Hh wild type fibroblast cells (AID 1347106); also: nearly all actives have a fitted effect of over 55% in size; also: potency is read from the fitted curve at half-maximal effect;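 as to activity change, negative = cytotoxic: series mostly up to about 46 µM; a drop in luminescence marks cytotoxicity and a rise apparent proliferation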
Procedure, shortened: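 Viability after 48 h compound treatment at 37C, 500-1,000 cells/well, read as ATP luminescence with CellTiter-Glo. Primary screens used 11-point (MIPE, 0.78 nM-46 µM) or 8-point (NPC, 0.59 nM-46 µM) final concentrations; follow-up screens used 11-point dilutions.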

[7] = qHTS of pediatric cancer cell lines to identify multiple opportunities for drug repurposing: Primary screen for Rh41 cells (AID 1347108); also: nearly all actives have a fitted effect of over 70% in size; also: potency is read from the fitted curve at half-maximal effect;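 as to activity change, negative = cytotoxic: series mostly up to about 46 µM; luminescence drop marks cytotoxic hits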
Procedure, shortened: as §2

[8] = qHTS of pediatric cancer cell lines to identify multiple opportunities for drug repurposing: Confirmatory screen for NB1643 cells (AID 1347109); also: nearly all actives have a fitted effect of over 45% in size; also: potency is read from the fitted curve at half-maximal effect
Procedure, shortened: as §1

[9] = qHTS of pediatric cancer cell lines to identify multiple opportunities for drug repurposing: Confirmatory screen for A673 cells (AID 1347110);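 also: cells exposed to compound for 48 h before the viability read; nearly all actives have a fitted effect of over 65% in size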; also: potency is read from the fitted curve at half-maximal effect
Procedure, shortened: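 A673 cells at 500-1,000 cells/well were dosed 5 h after plating, in dilution series up to 46 uM final; primary runs used 8 or 11 points and confirmatory runs used 11 points. Viability was read by CellTiter-Glo luminescence after 48 h, against DMSO and 2.3 uM bortezomib controls.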

[10] = qHTS of pediatric cancer cell lines to identify multiple opportunities for drug repurposing: Confirmatory screen for LAN-5 cells (AID 1347113); also: nearly all actives have a fitted effect of over 65% in size; also: potency is read from the fitted curve at half-maximal effect
Procedure, shortened: as §1

[11] = qHTS of pediatric cancer cell lines to identify multiple opportunities for drug repurposing: Confirmatory screen for NB-EBc1 cells (AID 1347115);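 also: cells exposed to compound for 48 h before the viability read; nearly all actives have a fitted effect of over 45% in size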; also: potency is read from the fitted curve at half-maximal effect
Procedure, shortened: as §1

[12] = qHTS of pediatric cancer cell lines to identify multiple opportunities for drug repurposing: Confirmatory screen for BT-37 cells (AID 1347117); also: potency is read from the fitted curve at half-maximal effect; nearly all actives have a fitted effect of over 55% in size
Procedure, shortened: as §1

[13] = qHTS of pediatric cancer cell lines to identify multiple opportunities for drug repurposing: Confirmatory screen for TC32 cells (AID 1347118);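 also: cells exposed to compound for 48 h before the read; nearly all actives have a fitted effect of over 65% in size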; also: potency is read from the fitted curve at half-maximal effect
Procedure, shortened: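 Luminescent ATP read-out (CellTiter-Glo) of metabolically active TC32 cells after 48 h exposure. Concentration-response curves came from 11-point (MIPE, 0.78 nM–46 µM) or 8-point (NPC, 0.59 nM–46 µM) primary titrations; follow-up used 11 points.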

[14] = qHTS of pediatric cancer cell lines to identify multiple opportunities for drug repurposing: Confirmatory screen for MG 63 (6-TG R) cells (AID 1347119); also: nearly all actives have a fitted effect of over 55% in size; also: potency is read from the fitted curve at half-maximal effect
Procedure, shortened: as §1

[15] = qHTS of pediatric cancer cell lines to identify multiple opportunities for drug repurposing: Primary screen for Rh30 cells (AID 1347107); also: nearly all actives have a fitted effect of over 75% in size; also: potency is read from the fitted curve at half-maximal effect; as to activity change, negative = cytotoxic: series mostly up to about 46 µM
Procedure, shortened: as §1

[16] = qHTS of pediatric cancer cell lines to identify multiple opportunities for drug repurposing: Primary screen for RD cells (AID 1347104); also: nearly all actives have a fitted effect of over 55% in size; also: potency is read from the fitted curve at half-maximal effect
Procedure, shortened: as §2

[17] = qHTS of pediatric cancer cell lines to identify multiple opportunities for drug repurposing: Confirmatory screen for SK-N-MC cells (AID 1347111);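 also: cells exposed to compound for 48 h before the readout; nearly all actives have a fitted effect of over 70% in size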; also: potency is read from the fitted curve at half-maximal effect
Procedure, shortened: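 Seed 500-1,000 cells/well; rest 5 h at 37 degrees C. Pin-transfer compounds, 11-point titration. Incubate 48 h. Add CellTiter-Glo, 15 min RT, read luminescence.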

[18] = qHTS of pediatric cancer cell lines to identify multiple opportunities for drug repurposing: Confirmatory screen for DAOY cells (AID 1347114); also: nearly all actives have a fitted effect of over 65% in size; also: potency is read from the fitted curve at half-maximal effect
Procedure, shortened: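 Viability measured as metabolically active cells via CellTiter-Glo luminescence following 48 hours of compound exposure, 11-point dilutions in confirmatory testing. 500-1,000 cells/well plated 5 hours before dosing; controls were DMSO and 2.3 µM bortezomib.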

[19] = qHTS of pediatric cancer cell lines to identify multiple opportunities for drug repurposing: Confirmatory screen for control Hh wild type fibroblast cells (AID 1347121); also: nearly all actives have a fitted effect of over 70% in size; also: potency is read from the fitted curve at half-maximal effect
Procedure, shortened: as §1

[20] = qHTS of pediatric cancer cell lines to identify multiple opportunities for drug repurposing: Confirmatory screen for BT-12 cells (AID 1347112); also: nearly all actives have a fitted effect of over 55% in size
Procedure, shortened: as §1

Compound: C[C@@]1(C(=O)Nc2ccc(F)nc2)CCCN1c1nc(Nc2cc(C3CC3)[nH]n2)c2cccn2n1
- Potency [1]: 0.0264 µM (active)
- Potency [2]: inactive
- Potency [3]: 16.6 µM (active)
- Potency [4]: 0.968 µM (active)
- Potency [5]: 11.8 µM (active)
- Potency [6]: 20.9 µM (active)
- Potency [7]: 0.0743 µM (active)
- Potency [8]: 0.293 µM (active)
- Potency [9]: 0.465 µM (active)
- Potency [10]: 0.147 µM (active)
- Potency [11]: 1.47 µM (active)
- Potency [12]: 2.93 µM (active)
- Potency [13]: 0.233 µM (active)
- Potency [14]: 0.104 µM (active)

Compound: Fc1ccc(CNc2ncnc3ccc(F)cc23)cc1
- Potency [1]: inactive
- Potency [2]: 4.32 µM (active)
- Potency [3]: inactive
- Potency [4]: 6.85 µM (active)
- Potency [5]: inactive
- Potency [6]: inactive

Compound: OC[C@H]1O[C@@H](OCCc2ccc(O)cc2)[C@H](O)[C@@H](O)[C@H]1O
- Potency [1]: inactive
- Potency [2]: inactive
- Potency [3]: inactive
- Potency [4]: inactive
- Potency [5]: inactive
- Potency [15]: inactive

Compound: COc1ccc(-c2cc(=O)c3c(O)cc(O[C@@H]4O[C@H](CO[C@@H]5O[C@@H](C)[C@H](O)[C@@H](O)[C@@H]5O)[C@@H](O)[C@H](O)[C@@H]4O)cc3o2)cc1O
- Potency [1]: inactive
- Potency [2]: inactive
- Potency [3]: inactive
- Potency [4]: inactive
- Potency [5]: inactive
- Potency [6]: inactive

Compound: CN1c2ccccc2C(=O)N2CCc3c([nH]c4ccccc34)C21 (configuration not stated)
- Potency [1]: inactive
- Potency [2]: inactive
- Potency [3]: inactive
- Potency [4]: inactive
- Potency [5]: inactive
- Potency [6]: inactive
- Potency [15]: inactive
- Potency [7]: inactive

Compound: CO[C@H]1C=CO[C@@]2(C)Oc3c(C)c(O)c4c(O)c(c(C=NN5CCN(C)CC5)c(O)c4c3C2=O)NC(=O)C(C)=CC=C[C@H](C)[C@H](O)[C@@H](C)[C@@H](O)[C@@H](C)[C@H](OC(C)=O)[C@H]1C
- activity change, negative = cytotoxic [1]: -8.14% [at 9.22 µM]
- activity change, negative = cytotoxic [2]: 2.32% [at 11.5 µM]
- activity change, negative = cytotoxic [3]: -3.68% [at 9.22 µM]
- activity change, negative = cytotoxic [4]: -1.83% [at 11.5 µM]
- activity change, negative = cytotoxic [5]: -12.4% [at 9.22 µM]
- activity change, negative = cytotoxic [6]: -5.37% [at 9.22 µM]
- activity change, negative = cytotoxic [15]: -1.05% [at 9.22 µM]
- activity change, negative = cytotoxic [7]: -8.55% [at 9.22 µM]

Compound: Cc1ccc(S(=O)(=O)OCC(=O)Nc2ccc(C(=O)O)c(O)c2)cc1
- Potency [1]: 2.35 µM (active)
- Potency [2]: inactive
- Potency [3]: inactive
- Potency [5]: inactive
- Potency [6]: inactive

Compound: O=C1C(CCC(O)c2ccc(F)cc2)C(c2ccc(O)cc2)N1c1ccc(F)cc1 (configuration not stated)
- Potency [1]: inactive
- Potency [2]: inactive
- Potency [3]: inactive
- Potency [16]: inactive
- Potency [5]: inactive
- Potency [6]: inactive
- Potency [15]: inactive
- Potency [7]: inactive

Compound: COc1ccc(-c2ccc3ncc4c(c3c2)n(-c2ccc(N3CCNCC3)c(C(F)(F)F)c2)c(=O)n4C)cn1
- Potency [1]: 0.166 µM (active)
- Potency [2]: 15.3 µM (active)
- Potency [4]: 0.0054 µM (active)
- Potency [16]: 0.743 µM (active)
- Potency [5]: 0.0047 µM (active)
- Potency [6]: 2.09 µM (active)
- Potency [15]: 1.87 µM (active)
- Potency [7]: 0.0235 µM (active)
- Potency [8]: 1.04 µM (active)
- Potency [9]: 0.131 µM (active)
- Potency [17]: 0.0827 µM (active)
- Potency [18]: 2.33 µM (active)
- Potency [11]: 0.928 µM (active)
- Potency [12]: 0.208 µM (active)
- Potency [13]: 0.0329 µM (active)
- Potency [14]: 0.0329 µM (active)
- Potency [19]: 10.4 µM (active)

Compound: CC1(C)[C@H]2CC[C@]3(C)[C@@H](C(=O)C=C4[C@@H]5C[C@@](C)(C(=O)O)CC[C@]5(C)CC[C@]43C)[C@@]2(C)CC[C@@H]1O
- Potency [1]: inactive
- Potency [2]: inactive
- Potency [3]: inactive
- Potency [16]: inactive
- Potency [5]: inactive
- Potency [6]: inactive
- Potency [15]: inactive
- Potency [7]: inactive

Compound: Cc1ccc2c(c1)c1c(n2CCc2ccc(C)nc2)CCN(C)C1
- Potency [1]: inactive
- Potency [2]: inactive
- Potency [3]: inactive
- Potency [16]: inactive
- Potency [5]: inactive
- Potency [6]: inactive
- Potency [15]: inactive
- Potency [7]: inactive

Compound: C#CCN(C)CC1=Cc2ccccc2Oc2ccccc21
- Potency [1]: inactive
- Potency [2]: inactive
- Potency [3]: inactive
- Potency [6]: inactive

Compound: O=C(CO)N1CCC(c2[nH]nc(-c3ccc(Cl)cc3)c2-c2ccncn2)CC1
- Potency [1]: inactive
- Potency [2]: inactive
- Potency [4]: inactive
- Potency [16]: inactive
- Potency [5]: inactive
- Potency [6]: inactive

Compound: NC(=O)c1ccc(N(C(N)=O)c2c(F)cccc2F)nc1-c1ccc(F)cc1F
- Potency [1]: inactive
- Potency [2]: inactive
- Potency [3]: inactive
- Potency [5]: inactive
- Potency [6]: inactive
- Potency [15]: inactive

Compound: Cc1cnc(-c2cc(N3CCN(C(=O)CCS(C)(=O)=O)CC3)ncc2Cl)c(C)c1
- Potency [1]: inactive
- Potency [2]: inactive
- Potency [3]: inactive
- Potency [5]: inactive
- Potency [6]: inactive
- Potency [15]: inactive
- Potency [7]: inactive
- Potency [8]: inactive
- Potency [9]: inactive
- Potency [17]: inactive
- Potency [20]: inactive
- Potency [10]: inactive
- Potency [18]: inactive
- Potency [11]: inactive
- Potency [12]: 29.3 µM (active)
- Potency [13]: inactive
- Potency [14]: inactive
- Potency [19]: inactive

Compound: C#C[C@]1(O)CC[C@H]2[C@H]3CCc4cc(OC)ccc4[C@H]3CC[C@@]21C
- Potency [1]: inactive
- Potency [2]: inactive
- Potency [3]: inactive
- Potency [6]: inactive
- Potency [15]: inactive
- Potency [7]: inactive

Compound: CN(CC=CC#CC(C)(C)C)Cc1cccc2ccccc12
- Potency [1]: inactive
- Potency [2]: inactive
- Potency [4]: inactive
- Potency [16]: inactive
- Potency [5]: inactive
- Potency [6]: inactive
- Potency [15]: inactive
- Potency [7]: inactive

Compound: CN(C)CCOc1ccc(C(=C(CCCl)c2ccccc2)c2ccccc2)cc1
- Potency [1]: inactive
- Potency [2]: inactive
- Potency [3]: inactive
- Potency [5]: inactive
- Potency [6]: inactive
- Potency [15]: inactive
- Potency [7]: inactive

Compound: O=S(=O)(NCCNCC=Cc1ccc(Br)cc1)c1cccc2cnccc12
- Potency [1]: 20.9 µM (active)
- Potency [2]: 21.7 µM (active)
- Potency [4]: 7.69 µM (active)
- Potency [16]: 18.7 µM (active)
- Potency [5]: 14.8 µM (active)
- Potency [6]: inactive

Compound: CC(=O)OCC(=O)[C@@]12OC(C)(C)O[C@H]1C[C@H]1[C@@H]3C[C@H](F)C4=CC(=O)C=C[C@]4(C)[C@@]3(F)[C@@H](O)C[C@@]12C
- Potency [1]: inactive
- Potency [2]: inactive
- Potency [3]: inactive
- Potency [5]: inactive
- Potency [6]: inactive
- Potency [15]: inactive

Compound: CN1CCC[C@H]1CCO[C@](C)(c1ccccc1)c1ccc(Cl)cc1
- Potency [1]: inactive
- Potency [2]: inactive
- Potency [3]: inactive
- Potency [5]: inactive
- Potency [6]: inactive
- Potency [15]: inactive

Compound: CCOC(=O)N1CCN([N+]([O-])=NOc2cc(ON=[N+]([O-])N3CCN(C(=O)OCC)CC3)c([N+](=O)[O-])cc2[N+](=O)[O-])CC1
- Potency [1]: inactive
- Potency [2]: inactive
- Potency [4]: inactive
- Potency [16]: inactive
- Potency [5]: inactive
- Potency [6]: inactive
- Potency [15]: inactive
- Potency [7]: inactive

Compound: CC(C)[C@H](O)C(=O)N[C@@H](C)C(=O)N[C@@H]1C(=O)N(C)CCc2ccccc21
- Potency [1]: inactive
- Potency [2]: inactive
- Potency [3]: inactive
- Potency [6]: inactive
- Potency [7]: inactive

Compound: CC[C@H](C)n1cc(C)c2c(C(=O)NCc3c(C)cc(C)[nH]c3=O)cc(-c3ccc(N4CCNCC4)nc3)cc21
- Potency [1]: 23.5 µM (active)
- Potency [2]: 30.6 µM (active)
- Potency [4]: 24.3 µM (active)
- Potency [16]: 4.69 µM (active)
- Potency [5]: 23.5 µM (active)
- Potency [6]: inactive
- Potency [7]: 18.7 µM (active)
